Data on 109 compounds can be found in PubChem BioAssay AID588342 (National Center for Advancing Translational Sciences (NCATS), 2011).

Among all 360,000 compounds or so, about 25,000 (6.9%) were called active. Where a call stands in place of a potency, no number is given. Roughly 9% stayed inconclusive and do not appear here. Calls come from the whole dose curve; as a rule, active = well fitted inhibition curve with a large enough effect; inconclusive = small, poorly fitted or top-dose-only effect; inactive = flat fitted curve, though single readings scatter. This excerpt belongs to a sample that is enriched for actives.
Potency is the fitted concentration of half-maximal effect.

For this experiment, the target named is Luciferin 4-monooxygenase (Photinus pyralis) (UniProt P08659). Description: qHTS profiling assay for firefly luciferase inhibitor/activator using purifed enzyme and Km concentrations of substrates (counterscreen for miR-21 project). Note: nearly all actives have a fitted effect of over 55% in size. The following applies: purified FLuc, luminescence inhibition; series mostly up to 57.5 µM. The procedure, abridged: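 Purified P. pyralis luciferase (10nM final) with 10uM D-luciferin and 10uM ATP (Km levels) in 50mM Tris acetate pH 7.5, 10mM Mg acetate, 0.01% Tween-20, 0.05% BSA; qHTS 6-point titration, ~60 µM downward; luminescence read.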
Luciferin 4-monooxygenase (Photinus pyralis), sequence (P08659 whole entry, looked up): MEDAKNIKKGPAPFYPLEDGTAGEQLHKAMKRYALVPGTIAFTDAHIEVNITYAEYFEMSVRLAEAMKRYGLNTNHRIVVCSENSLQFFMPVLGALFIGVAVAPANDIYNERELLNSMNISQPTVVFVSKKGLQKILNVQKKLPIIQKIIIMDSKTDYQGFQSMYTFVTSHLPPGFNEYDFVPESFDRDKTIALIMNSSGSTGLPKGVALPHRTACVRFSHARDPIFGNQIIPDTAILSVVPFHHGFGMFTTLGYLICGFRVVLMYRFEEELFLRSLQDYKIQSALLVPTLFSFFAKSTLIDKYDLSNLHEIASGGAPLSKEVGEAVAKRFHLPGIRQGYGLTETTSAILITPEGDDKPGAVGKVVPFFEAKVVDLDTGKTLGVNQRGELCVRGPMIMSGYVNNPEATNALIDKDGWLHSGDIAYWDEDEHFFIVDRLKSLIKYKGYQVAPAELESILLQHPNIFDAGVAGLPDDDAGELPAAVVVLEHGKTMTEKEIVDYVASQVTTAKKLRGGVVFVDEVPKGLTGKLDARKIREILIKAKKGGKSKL
(Quantitative high-throughput screening tests each substance at several concentrations.)
On to `CCOc1ccc2oc(C(=O)N(CC)CC(=O)Nc3ccc(NC(C)=O)cc3)c(C)c2c1`, for which the Potency entry is “inactive”. Consider `COc1ccc(Cl)cc1NC(=O)CCC(=O)c1ccc(C)cc1`, for which the Potency entry is “inactive”.

Regarding `CCCn1nc(NS(=O)(=O)c2ccccc2)c2cc3cc(C)ccc3nc21`, the Potency is 16.9 µM (active). For `O=C(CSc1nc2ccccc2c(=O)n1-c1ccc(F)cc1)NC1CC1` the value was “inactive”; for `Cc1ccc(OCC(=O)Nc2ccc3oc(=O)ccc3c2)cc1C`, “inactive”. For the compound `Cc1ccc(N2CC(C(=O)Nc3ccc(N(C)C)cc3)CC2=O)cc1Cl` (centres undefined), the Potency entry is “inactive”. As for `CCOc1ccc(CNC(=O)c2cc(=O)[nH]c3ccc(S(=O)(=O)N4CCCCC4)cc23)cc1`, the Potency result is “inactive”. For `Cc1nc2cc(NC(=O)Nc3cccc(F)c3)ccc2n1C` the value was 0.757 µM (active); for `CC(NC(=O)COC(=O)c1ccc2c(c1)OCO2)c1ccccc1` (centres undefined), “inactive”. For `COc1ccc(N2CCN(C(=O)c3ccccc3NC(=O)C3=C(C)OCCS3)CC2)cc1` the value was “inactive”; for `COc1ccc(CCNC(=O)c2ccc(CSCc3ccc(C)cc3)o2)cc1OC`, “inactive”.

With `N#Cc1ccc(C2N=C(c3ccccc3)NO2)cc1` (centres undefined), the Potency is 10.7 µM (active). Regarding `CC(=O)c1sc(N/N=C/c2ccc(C(C)C)cc2)nc1C`, the Potency was 6.01 µM (active). Then `O=C(CCN1CCCO1)N1CCCC(N2CCN(c3cccc(C(F)(F)F)c3)CC2)C1` (centres undefined), with “inactive”. Regarding `COc1ccccc1N1CC(C(=O)NCCN2C(=O)S/C(=C\c3cccnc3)C2=O)CC1=O` (centres undefined), the Potency result is “inactive”. As to `Cc1cc(C)c(NC(=O)CN2C(=O)c3cccnc3Oc3ccc(Cl)cc32)c(C)c1`, the Potency entry is “inactive”. Then `CN(C)c1cc[n+](Cc2ccccc2)cc1`, with “inactive”; and `COC(C[C@H](O)CC(=O)COCc1ccccc1)OC`, with “inactive”; and `Cc1ccc2nc(-c3ccc(NC(=O)c4cccnc4)cc3)oc2c1`, with 5.36 µM (active). Take `O=C(Cc1ccccc1)Nc1ccc(C(=O)Nc2ccccc2C(=O)O)cc1`: the Potency entry is “inactive”. For `O=S(=O)(Nc1ccc2nc(-c3ccco3)[nH]c2c1)c1ccccc1` the value was 12 µM (active); for `Cc1cc(=O)n2[nH]c(-c3sccc3-n3c(C)ccc3C)cc2n1`, “inactive”. For `CCOc1ccc(S(=O)(=O)N2CCC(C(=O)NCC(=O)Nc3cccc(Cl)c3C)CC2)cc1` the value was “inactive”. As to `COc1ccccc1NC(=O)CSC1=Nc2ccccc2C2=NC(CC(=O)NCc3cccs3)C(=O)N12` (centres undefined), the Potency entry was “inactive”. For `COc1cccc(NC(=O)CN(C)C(=O)CSCc2nc3scc(-c4cccs4)c3c(=O)[nH]2)c1` the value was “inactive”; for `CCOCCCNC(=O)c1ccc(CS(=O)(=O)c2cccc(C(F)(F)F)c2)o1`, “inactive”; for `CCNC(=O)CC1C(=O)N(c2ccc(F)cc2)C(=O)N1Cc1ccc(C)cc1` (centres undefined), “inactive”. Then `CC1=CC(=C(C#N)c2nc3ccccc3s2)C=C(C)N1c1ccc(F)cc1F`, with 1.35 µM (active); and `COc1ccc(C[C@H](C(=O)O)N2C(=O)c3ccc(C(=O)O)cc3C2=O)cc1`, with “inactive”.

Regarding `O=C(NCc1cccnc1)c1nc(-c2cccs2)no1`, the Potency entry is “inactive”. Then `COc1ccc2nc(Nc3nc(-c4ccncc4)cs3)sc2c1`, with 1.51 µM (active). Then `CCOC(=O)c1c(NC(=O)CCl)sc(C(=O)N(CC)CC)c1C`, with “inactive”; and `Cc1cccc(NS(=O)(=O)c2cc(Cl)ccc2Cl)n1`, with “inactive”.

For the compound `COc1ccc(Nc2ncnc3sc(C)cc23)cc1`, the Potency was 16.9 µM (active). On to `CCOC(=O)c1ccccc1NC(=O)c1sc2nc(-c3ccc(F)cc3)cn2c1C`, for which the Potency entry was “inactive”. On to `Cc1ccc(NC(=O)c2oc3ccc(S(=O)(=O)N4CCCCC4)cc3c2C)cc1Cl`, for which the Potency entry is “inactive”.

In the case of `COc1cccc(/C=N/Nc2cc(C)nc(-c3ccccc3O)n2)c1O`, the Potency was 7.57 µM (active). Consider `CCOC(=O)c1ccc(NC(=O)c2ncn(-c3ccccc3)n2)cc1`, for which the Potency entry is “inactive”. Consider `Cc1csc2nc(COC(=O)c3ccccc3NC(=O)c3ccccc3Cl)cc(=O)n12`, for which the Potency result is “inactive”. As to `CCN(CC)S(=O)(=O)c1ccc(N2CCOCC2)c(NC(=O)C2COc3ccccc3O2)c1` (centres undefined), the Potency entry was “inactive”.

Turning to `Cc1ccc2oc3c(c(=O)c2c1)C(c1ccc(O)cc1)N(Cc1ccc2c(c1)OCO2)C3=O` (centres undefined), the Potency result is “inactive”. Take `Cc1nc(-c2ccccc2)sc1-c1nnc(C2CC2)o1`: the Potency was 15.1 µM (active). As for `O=c1c2c(nc3cc(-c4cccc(Cl)c4)[nH]n13)CCCC2`, the Potency was 0.478 µM (active). For `CCOC(=O)c1c(N)nn(C(=O)c2ccccc2)c1-c1ccccc1` the value was “inactive”; for `Cc1ccc(C)c(NC(=O)CN(C)C(=O)c2ccc3ncsc3c2)c1`, “inactive”. As to `CCOC(=O)c1cnc2c(C)cc(C)cc2c1Nc1ccc(N2CCOCC2)cc1`, the Potency result is “inactive”.

For `C(=N\n1cnnc1)/c1cccnc1`, the Potency result is “inactive”.

As for `Cc1cc2oc(C(=O)N(Cc3ccc(Cl)cc3)Cc3ccco3)c(C)c2cc1Cl`, the Potency result is “inactive”. For `Cc1cc(C)c(CN2CCN(C(=O)Cn3ccc(NC(=O)OCc4ccccc4)nc3=O)CC2)c(C)c1` the value was “inactive”. For `Cc1[nH]c2c(C(=O)N3CCCC(CCC(=O)NCc4ccccc4F)C3)cccc2c1C` (centres undefined) the value was “inactive”; for `O=C(CCN1C(=O)/C(=C/c2cccs2)SC1=S)NNC(=O)c1cccc(O)c1`, “inactive”.

On to `CCCc1cc(=O)n2[nH]c(C)c(-c3ccc(Cl)cc3)c2n1`, for which the Potency result is “inactive”.

Regarding `O=C(Nc1ccc(C(F)(F)F)cc1)c1cccc(-n2cnnn2)c1`, the Potency entry was “inactive”. With `CCCCN(C(=O)C1=NN(c2cc(C)ccc2C)C(=O)CC1)c1c(N)n(CCC)c(=O)[nH]c1=O`, the Potency entry was “inactive”. As to `Cc1cccc(NC(=O)c2ccccc2NC(=O)C(C)(C)C)n1`, the Potency entry is “inactive”. Then `O=C(CN1CCCSc2ccccc21)N1CCN(S(=O)(=O)c2ccccc2)CC1`, with “inactive”; and `O=C(Nc1c(Cl)cccc1Cl)C1CCC1`, with “inactive”; and `O=C(CNS(=O)(=O)c1ccc2c(c1)OCCCO2)N1CCN(c2ccc(F)cc2)CC1`, with “inactive”. Regarding `COc1ccc(CNC(=O)c2ccc3c(c2)nc2n3CCOC2)c(OC)c1`, the Potency entry is “inactive”.

For the compound `O=C(NCCSc1ccccc1)c1ccco1`, the Potency is 23.9 µM (active). For `CCOc1ccccc1N(C)C(=O)c1cc2c(s1)-c1ccccc1OC2` the value was “inactive”; for `COCCCNC(NC(=O)c1ccc(OC)cc1)C(Cl)(Cl)Cl` (centres undefined), “inactive”; for `Cc1ccc(S(=O)(=O)NCCC(=O)Nc2cccc(S(N)(=O)=O)c2)cc1C`, “inactive”.

For the compound `COc1ccc2[nH]c(=S)cc(C)c2c1`, the Potency entry was “inactive”.

On to `CC(C)CCNC(=O)c1ccc2c(Cl)c3c(nc2c1)CCC3`, for which the Potency is 0.675 µM (active). On to `Cc1csc(=O)n1CCC(=O)OCC(=O)NNC(=O)c1ccc(Br)cc1`, for which the Potency result was “inactive”. On to `O=S(=O)(Nc1ccc(-c2ccc(N3CCOCC3)nn2)cc1)c1cc(Cl)ccc1Cl`, for which the Potency is 23.9 µM (active).

As for `Cc1ccc2c(c1)c1ncnc(N3CCc4ccccc4C3)c1n2C`, the Potency is 13.5 µM (active).

Turning to `Cc1nn2c(=O)cc(COC(=O)c3cccc(NC(=O)COc4ccccc4Cl)c3)nc2s1`, the Potency is 3.01 µM (active). On to `COc1ccccc1C(=O)OCc1cc(=O)n2nc(-c3cccs3)sc2n1`, for which the Potency result is “inactive”. As to `CC(=O)c1ccc(NC(=O)c2nc(-c3ccc(C)cc3)n3c2CCCCC3)cc1`, the Potency result is “inactive”. Take `O=C1N(Cc2ccccc2)c2ccc(Cl)cc2C1(O)c1c[nH]c2ccccc12` (centres undefined): the Potency result was “inactive”. On to `CC(C)(C)c1ccc(S(=O)(=O)N2CCN(C(=O)c3cc(-c4ccc(Br)cc4)n[nH]3)CC2)cc1`, for which the Potency entry was “inactive”.

For `CCCCOc1ccc(Cn2c(=O)oc3ccc(C)cc32)cc1OC`, the Potency entry is “inactive”. For `O=S(=O)(NCC(c1ccco1)N1CCOCC1)c1cc(F)ccc1F` (centres undefined) the value was “inactive”; for `CCN(CC)CCNC(=O)Cn1ncc2c3ccccc3n(Cc3ccccc3C)c2c1=O`, “inactive”; for `Cc1cc(OCC(=O)Nc2ncn[nH]2)c(C)c(C)c1Br`, “inactive”. In the case of `Cc1ccc(CN2COc3cc(C)c4c(oc(=O)c5ccccc54)c3C2)cc1`, the Potency result is “inactive”. Then `NC(=O)C1CCN(C(=O)c2ccc(-c3ccccc3)cc2)CC1`, with “inactive”; and `CCOc1ccccc1NC(=O)c1ccc2c(c1)CCN2S(=O)(=O)c1ccc(C)cc1`, with “inactive”.

Regarding `CCc1cc2c(=O)c(-c3ccc(F)cc3)c(C(F)(F)F)oc2cc1OCC(=O)O`, the Potency result is “inactive”. With `COc1ccc(-c2cc(C(=O)Nc3sc4c(c3C(N)=O)CCCC4)no2)cc1`, the Potency result is “inactive”. Then `CN(C(=O)COc1ncnc2c1cnn2-c1ccccc1)C1CCCCC1`, with “inactive”. Then `COc1ccc(-c2noc(-c3ccc(C)cc3)n2)cc1`, with 1.51 µM (active); and `CC(C)=C1SC(N2CCN(c3cccc(C)c3)CC2)=NC1=O`, with “inactive”; and `O=C(Nc1ccccc1)O/N=C1/CCCc2occc21`, with 16.9 µM (active). Then `COc1ccc(C(=O)/C=C/c2ccc(OC3CSC3)cc2)cc1`, with 12 µM (active). Regarding `CCn1cc(C(=O)N(C)Cc2ccccc2)c(=O)c2cc(S(=O)(=O)N3CCCCCC3)ccc21`, the Potency result is “inactive”. As to `Cc1oc2ncn(CC(C)C)c(=O)c2c1C(=O)N1CCN(c2ccccc2F)CC1`, the Potency entry is “inactive”. Then `Cc1cc(N2CCOCC2)nc(-c2ccc(Br)cc2)n1`, with “inactive”; and `COc1cc(/C=N/Nc2nn3cnnc3c3ccccc23)cc(OC)c1OC`, with 0.953 µM (active). As to `Cc1cccc(NC(=O)CSc2nnc(-c3ccco3)o2)c1`, the Potency result is “inactive”.

Consider `COc1ccc(C(=O)N2CCC(c3nc4ccccc4o3)CC2)cc1`, for which the Potency entry is “inactive”. For `Cc1ccc(NC(=O)c2nc(S(=O)(=O)Cc3cccc(C)c3)ncc2Cl)cc1` the value was “inactive”; for `COC(=O)c1ccc(CSc2nc3cc(Cl)ccc3o2)cc1`, “inactive”; for `O=C(Nc1cccc2cccnc12)c1cccc(N2C(=O)CCC2=O)c1`, 13.5 µM (active). Then `Cn1c(S(=O)(=O)O)nc2ccccc21`, with “inactive”.

For `CC(=O)c1c(C)n(S(=O)(=O)c2ccc(Cl)cc2)c2ccc(NS(=O)(=O)c3ccc(Cl)cc3)cc12`, the Potency result was “inactive”.

`COc1ccc(CCNCc2c(-c3ccccc3)n(C)c3ccccc23)cc1`: the Potency result is “inactive”. For `O=C(NCc1ccccc1Cl)C1=Cc2cc(Br)ccc2OC1` the value was “inactive”. For `O=C(O)c1ccc(Cn2c(SCc3ccc(F)cc3)nc3ccncc32)cc1` the value was 16.9 µM (active). Take `CCN(CC)CCn1c2c(c(SCC(=O)Nc3nc4ccccc4s3)nc1=O)CCCC2`: the Potency entry was “inactive”. `Cc1ccc(S(=O)(=O)N2CCc3cc(C(=O)Nc4ccc(Cl)cc4C)ccc32)cc1`: the Potency entry was “inactive”. Then `COc1ccc(/C=N/OCC(=O)N(Cc2ccccc2)c2ccccc2C(=O)O)cc1`, with “inactive”; and `CSCCNC(=O)c1ccc2nc(Cc3ccccc3F)oc2c1`, with 19 µM (active); and `COc1ccc(OC)c(NC(=O)CSC2=Nc3ccccc3C3=NC(CC(=O)NCCc4ccccc4)C(=O)N23)c1` (centres undefined), with “inactive”. For `C/C(=N\OCC(=O)O)c1ccc(Cl)cc1` the value was “inactive”. Turning to `CC(NC(=O)c1cc2c(=O)n3ccccc3nc2n(C(C)C)c1=N)c1ccccc1` (centres undefined), the Potency entry was “inactive”. On to `O=C(OCc1cc(=O)n2nc(C3CC3)sc2n1)c1ccccc1Cl`, for which the Potency was 16.9 µM (active).
